Compound activity deposited in PubChem BioAssay by National Center for Advancing Translational Sciences (NCATS).
G9a inh: blocks human histone lysine methyltransferase G9a. Q96KQ7. G9a H3K9 monomethylation, AlphaScreen, 2 h. Potency, µM (top dose mostly 102 µM), most hits filed as inhibitors. 350,000 compounds, 8.8% hits. AID 504332; also: nearly all actives have a fitted effect of over 75% in size
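Quantitative HTS format: methyltransferase activity on a biotin-tagged H3K9 peptide is measured by AlphaScreen, using a rabbit anti-monomethyl-H3K9 antibody with streptavidin donor and anti-IgG acceptor beads. Final levels are 20 nM enzyme, 500 nM peptide, 20 uM SAM; 2 h RT.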
JMJD2A Tudor: inhibitors of human JMJD2A Tudor domain; AID 504339; Potency, µM (titrated, usually from 114 µM), hits mostly inhibitors; AlphaScreen JMJD2A-Tudor / H3K4me3 peptide binding; 390,000 compounds, 4.4% hits; also: nearly all actives have a fitted effect of over 50% in size
Target sequence (O75164 whole entry, looked up, the tested form may be a part): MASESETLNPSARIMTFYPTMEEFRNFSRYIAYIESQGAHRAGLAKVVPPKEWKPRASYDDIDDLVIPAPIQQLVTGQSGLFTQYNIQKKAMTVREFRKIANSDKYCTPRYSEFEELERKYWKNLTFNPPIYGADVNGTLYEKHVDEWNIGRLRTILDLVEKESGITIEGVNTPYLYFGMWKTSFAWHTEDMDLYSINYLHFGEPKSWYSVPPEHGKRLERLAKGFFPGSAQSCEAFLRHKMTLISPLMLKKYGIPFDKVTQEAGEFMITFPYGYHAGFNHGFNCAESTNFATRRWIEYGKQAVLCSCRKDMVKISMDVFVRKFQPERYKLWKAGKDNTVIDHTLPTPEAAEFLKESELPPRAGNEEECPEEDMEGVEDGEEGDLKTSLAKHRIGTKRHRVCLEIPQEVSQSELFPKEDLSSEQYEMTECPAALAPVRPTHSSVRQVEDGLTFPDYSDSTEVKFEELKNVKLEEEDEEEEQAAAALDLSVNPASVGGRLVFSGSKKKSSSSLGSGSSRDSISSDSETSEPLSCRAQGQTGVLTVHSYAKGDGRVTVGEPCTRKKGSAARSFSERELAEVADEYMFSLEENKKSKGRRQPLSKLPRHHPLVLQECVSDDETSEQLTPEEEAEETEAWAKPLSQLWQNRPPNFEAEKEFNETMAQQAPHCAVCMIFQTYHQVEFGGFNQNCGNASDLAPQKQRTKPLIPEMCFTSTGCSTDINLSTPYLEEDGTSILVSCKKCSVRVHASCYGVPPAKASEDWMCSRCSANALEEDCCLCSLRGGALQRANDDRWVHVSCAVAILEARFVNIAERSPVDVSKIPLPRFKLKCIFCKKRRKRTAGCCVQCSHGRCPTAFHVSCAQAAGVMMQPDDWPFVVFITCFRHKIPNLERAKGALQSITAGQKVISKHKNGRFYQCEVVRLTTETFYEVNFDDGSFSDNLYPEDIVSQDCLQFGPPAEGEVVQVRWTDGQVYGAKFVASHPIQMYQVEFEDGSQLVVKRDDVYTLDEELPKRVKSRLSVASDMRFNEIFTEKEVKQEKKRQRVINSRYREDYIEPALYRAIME
GLS inh: glutaminase GLS (human) inhibition; GLS enzymatic activity, qHTS titration; 410,000 compounds, 0.21% hits; AID 624170; Potency, µM (titrated, usually from 45.5 µM), most hits filed as inhibitors
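Human kidney-isoform GLS in 45 mM KH2PO4 pH 8.2, 0.02% Tween-20, with compound, started with 1mM L-Glutamine (added stock). Glutamate oxidase/HRP/Amplex red coupled fluorescence read at start and after 30 min at RT.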
HP1b binding inh: blocks HP1-beta chromodomain binding to methylated histone tails | Potency, µM (top dose mostly 114 µM), usual class: inhibitors | P83916 | 390,000 compounds, 0.56% hits | AlphaScreen HP1-beta / biotin-H3K9me3 peptide binding; also: nearly all actives have a fitted effect of over 70% in size
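HP1-beta protein (50 nM final) preincubated 30 min at room temperature with biotinylated H3(1-18)K9me3 peptide (50 nM) in PBS pH 7.4, 0.01% Tween-20, then compound added for 30 min. AlphaScreen streptavidin donor/nickel chelate acceptor beads (10 ug/mL final), 30 min dark, luminescence read.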
BAZ2B inh: inhibitors of human BAZ2B bromodomain; Q9UIF8; AlphaScreen BAZ2B-H3K14Ac peptide displacement; Potency, µM (series often up to 114 µM), most hits filed as inhibitors; 360,000 compounds, 4.4% hits; also: nearly all actives have a fitted effect of over 60% in size
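Compounds, titrated to a top concentration of 110 uM, were incubated 30 min at room temperature with preformed BAZ2B/acetyl-K14 H3 peptide complex (50 nM each). Proximity signal was measured by AlphaScreen after 20 min with beads.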
Hits are given with their value; i = inactive; ? = inconclusive; nt = no result given; ! = not active in a repeat; [ ] = another dose, or the depositor's remark. An excerpt weighted towards active compounds, which were near 10% of everything screened. Calls follow the shape of the dose curve; as a rule, active = well fitted curve in the direction sought with a large enough effect; inconclusive = small, poorly fitted or top-dose-only effect, or another doubt; inactive = no such curve, though single readings can be large; an effect the other way counts as inactive or inconclusive.

SMILES	G9a inh	JMJD2A Tudor	GLS inh	HP1b binding inh	BAZ2B inh
COc1ccccc1CN1CCNC(=O)C1CC(=O)NCCCn1cccn1 (centres undefined)	i	i	i	i	i
O=[N+]([O-])c1cc(/C=N/O)ccc1SCc1ccccc1	i	i	i	i	i
COc1ccc(CNS(=O)(=O)c2ccc(N3CCCC3)cc2Br)cc1	nt	?	i	i	nt
O=C(CCC(=O)OCC(=O)c1ccc(Cl)cc1)Nc1ccc(Oc2ccccc2)cc1	i	i	i	i	i
CC1CCCN(c2ccc(C(=O)NCc3ccco3)cc2[N+](=O)[O-])C1 (centres undefined)	?	56.2µM	i	?	44.7µM
Fc1ccccc1SCc1nnc(-c2ccccc2Br)o1	i	11µM	i	i	i
Cc1cccc(-c2cc(C(=O)NCCCn3ccnc3)c3ccccc3n2)c1	i	nt	nt	nt	?
O=C(NC(=S)Nc1ccc(S(=O)(=O)Nc2nccs2)cc1)c1ccccc1	?	i	i	i	i
Fc1ccc(-n2c(-c3cc(C4CC4)[nH]n3)n[nH]c2=S)cc1Cl	1.58µM	79.4µM	i	i	?
O=C(NC(Cc1ccccc1)C(=O)O)/C(=C/c1ccc([N+](=O)[O-])cc1)NC(=O)c1ccco1 (centres undefined)	?	i	i	i	i
[O-]C(=C(C(=S)Nc1cccc2ccccc12)[n+]1ccccc1)c1ccc2c(c1)OCCO2	nt	?	i	?	nt
O=C(/C=C/c1ccco1)Nc1ccc(C(=O)N2CCOCC2)cc1	?	i	i	i	?
Cc1ccccc1S(=O)(=O)Nc1cccnc1	i	i	i	i	i
O=[N+]([O-])c1ccccc1-c1ccc(C(=S)N2CCCC2)o1	10µM	56.2µM	i	?	39.8µM
Cc1ccc(C)c(S(=O)(=O)Nc2ccc(O)c3ccccc23)c1	28µM	50µM	i	16µM	50µM
O=C(NC(=S)Nc1ccc(N2CCOCC2)c(Cl)c1)C(c1ccccc1)c1ccccc1	i	i[11.4 µM]	i	i	i
Cc1ccc2nc(-c3ccccc3)c(CN3CCSCC3)n2c1	?	?	i	i	?
Cn1c(=O)n(C/C=C/c2ccccc2)c(=O)c2c1nc1n2CCN1c1ccccc1	i	i	i	i	i
O=C(COC(=O)C1(c2ccc(F)cc2)CCCC1)NCc1ccco1	?	50.1µM	i	i	i
COC1=C(OC)C(=O)c2ccccc2C1=O	20µM!	nt	nt	nt	nt
Cc1ccc(-n2nc(C)c3c2NC2=C(C(=O)CC(C)(C)C2)C3c2ccccc2OCC(=O)O)cc1 (centres undefined)	?	56µM	?	i	nt
CNS(=O)(=O)c1ccc(NCC2COc3ccccc3O2)c([N+](=O)[O-])c1 (centres undefined)	16µM	i	i	i	50µM
S=C1NC2(CCCCC2)NN1c1ccccc1	14µM	i	i	i	79µM
COc1ccccc1NC(=O)Cc1cccs1	i	i	i	i	i
COCCCNC(=O)c1c(C)nn(-c2ccc(F)cc2)c1-n1cccc1	i	i	i	i	i
SMILES	G9a inh	JMJD2A Tudor	GLS inh	HP1b binding inh	BAZ2B inh
COc1ccc(N2CCN(S(=O)(=O)c3ccc(OC)cc3)CC2)cc1	25µM	?	i	?	?
CC1CCCCN1Cc1c(O)ccc2c(=O)c(-c3nc4ccccc4s3)coc12 (centres undefined)	nt	i[11.4 µM]	i	i	i
CCNc1nc(CN2CCOCC2)nc2sc3c(c12)CCC3	i	i	i	i	i
CCCN1CCc2c(sc(NC(=O)CCS(=O)(=O)c3ccccc3)c2C(=O)OC)C1	40µM	i	i	i	i
COc1ccc(NS(=O)(=O)c2ccc(N3CCCC3)c(NC(=S)Nc3cccc(S(=O)(=O)N(C)C)c3)c2)cc1	1.6µM	nt	nt	nt	?
Cc1ccc(S(=O)(=O)Cn2nnnc2C(C(C)C)N2CCN(c3nc4ccccc4s3)CC2)cc1 (centres undefined)	?	i	i	i	i
O=C1C(=Cc2ccco2)CCCC1=Cc1ccco1	nt	56.2µM	?	?	nt
COc1ccc(S(=O)(=O)NC(Cc2cnc[nH]2)C(=O)O)cc1 (centres undefined)	?	13µM	i	i	i
CCCOC(=O)Nc1nc(-c2ccc(C)cc2)c(C)s1	50µM	i	i	i	i
CCSc1n[nH]c(=S)s1	1.4µM	20µM	i	?	?
